The sample as a whole holds a higher share of hits than the screen did.
Tb PYK inh – blocks Trypanosoma brucei pyruvate kinase | AID 624173 | Potency, µM (doses to about 76.8 µM), for inactives: top-dose activity, negative = inhibition, usual class: inhibitors | TbPYK enzyme, Kinase-Glo Plus ATP luminescence, 45 min | Q57TT1 | 0.12% of 410,000 active; note: potency is the fitted concentration of half-maximal effect; % is set by controls: 0 for no effect and ±100 for the full control effect; nearly all actives have a fitted effect of over 50% in size
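ADP (130 uM final) triggers the TbPYK reaction after compound addition; incubation is 45 min at room temperature. Kinase-Glo Plus is then added and luminescence imaged. Normalized data are fitted to concentration-effect curves.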
Shiga inhibitor – blocks Shiga toxin action in Vero cells | Vero cells, Shiga toxin protein synthesis inhibition reporter | AID 2315 | 9.2% of 290,000 active | inhibition, % at 38.7 µM; in the data active = inhibition mostly above about 28%, no sharp cut-off; inactive = mostly below about 43%; note: 0% is about no effect
NS1 function inh – blocks influenza NS1 protein function; Potency, µM (highest dose often 46.1 µM), for the others: top-dose activity, positive = more growth; 0.4% of 270,000 active; AID 2326; calls by dose curve; note: potency is the fitted concentration of half-maximal effect; actives are rising curves; nearly all actives have a fitted effect of over 50% in size
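Recovery from NS1-induced slow growth read by OD600 in budding yeast switched to galactose assay medium (pH 6.0, -URA) at 1:100 dilution. Compound 23 nl per well; the matching strain lacking NS1 serves as control.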
LmPK inh – LmPK (Leishmania mexicana) enzyme inhibition; Q27686; purified LmPK, Kinase-Glo ATP luminescence, 1 h; Potency, µM (highest dose often 57.5 µM), for the others: at the top dose activity change, negative = inhibition, usual class: inhibitors; 0.37% of 290,000 active; AID 1721; note: potency is the fitted concentration of half-maximal effect; % is set by controls: 0 for no effect and ±100 for the full control effect
Target sequence (Q27686 whole entry, looked up): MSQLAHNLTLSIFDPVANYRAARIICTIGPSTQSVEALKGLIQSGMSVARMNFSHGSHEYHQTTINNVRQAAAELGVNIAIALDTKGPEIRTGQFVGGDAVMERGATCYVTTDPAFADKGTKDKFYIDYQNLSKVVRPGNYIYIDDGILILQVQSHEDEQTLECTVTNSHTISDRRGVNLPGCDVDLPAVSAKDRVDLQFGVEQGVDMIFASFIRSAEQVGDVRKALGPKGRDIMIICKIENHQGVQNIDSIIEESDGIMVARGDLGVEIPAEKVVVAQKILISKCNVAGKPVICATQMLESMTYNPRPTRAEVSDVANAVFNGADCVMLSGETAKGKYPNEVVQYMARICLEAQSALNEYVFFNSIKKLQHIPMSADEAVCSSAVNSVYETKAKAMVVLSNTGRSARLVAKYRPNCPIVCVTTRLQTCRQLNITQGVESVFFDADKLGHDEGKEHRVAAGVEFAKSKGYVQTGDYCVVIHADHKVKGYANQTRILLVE
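0.1 nM LmPK, 0.5 mM PEP, 0.1 mM ADP; 50 mM imidazole pH 7.2, 7 mM MgCl2, 50 mM KCl; 1 h RT. Kinase-Glo luminescence readout, normalized to no-enzyme (full inhibition) and uninhibited wells.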
SARS PLpro yeast – blocks SARS-CoV papain-like protease in a yeast assay; 0.19% of 330,000 active; Potency, µM (titrated, usually from 32.9 µM), for inactives: top-dose activity, positive = growth rescue, usual class: activators; AID 485353; S. cerevisiae expressing SARS-CoV PLpro, growth rescue; calls by dose curve; note: potency is the fitted concentration of half-maximal effect; 0% is about no effect; nearly all actives have a fitted effect of over 55% in size
CHX counter – counter-screen hit for Shiga toxin inhibitors, cycloheximide | AID 2314 | 12% of 300,000 active | cell reporter, cycloheximide protein synthesis inhibition counterscreen | max response, %; in the data active = max response mostly above about 13%, no sharp cut-off; inactive = mostly below about 14%; note: read at 38.3 µM for the half of the compounds with a filed dose; 0% is about no effect
An asterisk follows results filed as active; [ ] = remark or other dose. Unless noted, calls come from the whole dose curve; as a rule, active = well fitted curve in the direction sought with a large enough effect; inconclusive = small, poorly fitted or top-dose-only effect, or another doubt; inactive = no such curve, though single readings can be large; an effect the other way counts as inactive or inconclusive.

What do the screens show for `COCCNc1oc(-c2ccc(OC)cc2)nc1C#N`?
Tb PYK inh: -3%

Results for COc1ccc(/C=N/Nc2nnc(Cc3ccccc3)c(=O)[nH]2)cc1 ?
Tb PYK inh: 1%; Shiga inhibitor: -13; NS1 function inh: 0%; LmPK inh: 0%; SARS PLpro yeast: -1%; CHX counter: -2

What do the screens show for `O=C(c1cc(COc2ccc(F)cc2Cl)on1)N1C[C@H]2CC[C@H]1C2`?
Tb PYK inh: -3%; Shiga inhibitor: 66*; NS1 function inh: -43%; LmPK inh: -8%; SARS PLpro yeast: -11%; CHX counter: 40*

What do the screens show for `O=C(COC(=O)c1ccc(O)cc1O)NC(=O)NCc1ccccc1`?
Tb PYK inh: 3%; SARS PLpro yeast: -3%

How did Clc1ccc2nc(C(Cl)(Cl)Cl)[nH]c2c1 do in these assays?
Tb PYK inh: -1%

Results for CC(=O)Nc1ccccc1C(=O)C(=O)Nc1ccc(Cl)cc1 ?
Tb PYK inh: -1%; Shiga inhibitor: 75*; LmPK inh: 2%; SARS PLpro yeast: -1%; CHX counter: 17*

How did COc1ccc(Cl)cc1NC(=O)c1cc(-c2ccccc2O)n[nH]1 do in these assays?
Tb PYK inh: -2%; Shiga inhibitor: 13; NS1 function inh: inconclusive; LmPK inh: 6%; SARS PLpro yeast: -11%; CHX counter: 10

What do the screens show for `COC(=O)c1ccccc1SC(CC(=O)c1ccccc1)c1ccc(F)cc1` (centres undefined)?
Tb PYK inh: -10%; Shiga inhibitor: 107*; NS1 function inh: 1%; LmPK inh: -7%; SARS PLpro yeast: -1%; CHX counter: 56*

Results for O=C(Nc1ccc(Br)cc1)N1CCCC(O)C1 (centres undefined) ?
Tb PYK inh: -1%; Shiga inhibitor: 70; LmPK inh: 8%[11.5 µM]; SARS PLpro yeast: 1%; CHX counter: 24*

Results for CCN(CC)S(=O)(=O)c1ccc(N2CCN(C)CC2)c(NC(=O)Nc2ccc(C)cc2)c1 ?
Tb PYK inh: 3%; Shiga inhibitor: 2; NS1 function inh: -4%; LmPK inh: 0%; SARS PLpro yeast: 2%; CHX counter: 17*

Results for CC(=O)C1=C(O)C(=Cc2ccccc2)OC1=O ?
Tb PYK inh: -1%

How did CCCOc1ccc(-c2csc3ncn(Cc4ccc(C(=O)O)cc4)c(=O)c23)cc1 do in these assays?
Tb PYK inh: 4%; Shiga inhibitor: -12; NS1 function inh: 2%; LmPK inh: -1%; SARS PLpro yeast: -2%; CHX counter: -3

How did Cn1c(CC(=O)Nc2ccccc2F)nnc1SCC(=O)NC1CCCCC1 do in these assays?
Tb PYK inh: 1%; Shiga inhibitor: -2; NS1 function inh: 2%; LmPK inh: 1%; SARS PLpro yeast: 0%; CHX counter: 6

Results for CCN(CC)CC(=O)Nc1ccc(Oc2ccc(NC(=O)CN(CC)CC)cc2)cc1 ?
Tb PYK inh: -4%; Shiga inhibitor: 2; NS1 function inh: 3%; LmPK inh: 2%; SARS PLpro yeast: 0%; CHX counter: 7

How did O=C(OCc1nnc(-c2ccccc2)o1)c1ccc(Cl)cc1 do in these assays?
Tb PYK inh: 0%; Shiga inhibitor: -1; NS1 function inh: -51%; LmPK inh: 6%; SARS PLpro yeast: -2%; CHX counter: -1

How did Fc1ccc(-c2nnsc2Sc2ccccn2)cc1 do in these assays?
Tb PYK inh: -8%; Shiga inhibitor: 67*; LmPK inh: -7%; SARS PLpro yeast: 1%; CHX counter: 34*

Results for COC(=O)C1CCN(Cc2nnc(-c3ccccc3)o2)CC1 ?
Tb PYK inh: -6%; Shiga inhibitor: 59*; NS1 function inh: 4%; LmPK inh: 5%; SARS PLpro yeast: -1%; CHX counter: 24*

Results for Cc1ccc(C(=O)N/C(=C/c2ccc(N(C)C)cc2)C(=O)NCC2CCCO2)cc1 (centres undefined) ?
Tb PYK inh: -4%; Shiga inhibitor: -8; NS1 function inh: -11%; LmPK inh: -2%; SARS PLpro yeast: 1%; CHX counter: -2

Results for O=C(Nc1cccc(C(=O)N2CCCCC2)c1)c1ccc(Cl)cc1 ?
Tb PYK inh: 4%; Shiga inhibitor: 16; NS1 function inh: -1%; LmPK inh: -4%; SARS PLpro yeast: -7%; CHX counter: 29*

What do the screens show for `CC(C)(C)c1ccc(C(=O)NCCC(=O)NCc2ccc(F)cc2)cc1`?
Tb PYK inh: 0%

Results for Oc1ccc(Cl)cc1C1=Nc2ccccc2N=C(c2ccccc2)C1 ?
Tb PYK inh: 0%

How did CC(C)CNC(=O)NC1(C(F)(F)F)Oc2ccccc2O1 do in these assays?
Tb PYK inh: -8%; Shiga inhibitor: 24; LmPK inh: -4%; SARS PLpro yeast: 0%; CHX counter: 7

What do the screens show for `O=C(O)c1cccc(N/N=C/c2cc(Br)cc(Br)c2O)c1`?
Tb PYK inh: -15%; Shiga inhibitor: 126*; NS1 function inh: -43%; LmPK inh: 2%; SARS PLpro yeast: -70%; CHX counter: 51*

How did Cc1c(Cl)c(-c2n[nH]c(=S)n2-c2ccccc2)nn1C do in these assays?
Tb PYK inh: 2.8µM*; Shiga inhibitor: -6; NS1 function inh: 3%; LmPK inh: -12%; SARS PLpro yeast: 2%; CHX counter: -5

What do the screens show for `Cc1ccc(C(=O)N/N=c2\sc3ccccc3n2C)cc1`?
Tb PYK inh: -12%; Shiga inhibitor: -6; NS1 function inh: -7%; LmPK inh: -2%; SARS PLpro yeast: -8%; CHX counter: 20*

Results for CC(=O)c1ccc(N2CCN(C(=O)c3ccc(NC(=O)C4CCCO4)cc3)CC2)cc1 (centres undefined) ?
Tb PYK inh: 0%; Shiga inhibitor: 24; NS1 function inh: 1%; LmPK inh: -3%; SARS PLpro yeast: -2%; CHX counter: 14*

Results for COc1cc(OC)cc(-c2cc(N)n(S(=O)(=O)c3cccc4nsnc34)n2)c1 ?
Tb PYK inh: -3%; Shiga inhibitor: -12; NS1 function inh: inconclusive; LmPK inh: 2%; SARS PLpro yeast: 0%; CHX counter: -2

Results for Cc1ccc2c(CN(C)Cc3ccccc3)cc(=O)oc2c1C ?
Tb PYK inh: -3%; Shiga inhibitor: 46*; NS1 function inh: -12%; LmPK inh: 3%; SARS PLpro yeast: -1%; CHX counter: 44*

What do the screens show for `O=C(N/N=C/c1cccc2ccccc12)c1ccccc1Cl`?
Tb PYK inh: -1%; Shiga inhibitor: 49; NS1 function inh: -44%; LmPK inh: -2%; SARS PLpro yeast: -4%; CHX counter: 13*

What do the screens show for `O=C1N=c2ccccc2=C1c1sc(Nc2ccc(O)cc2)nc1O`?
Tb PYK inh: 1%; Shiga inhibitor: 64*; LmPK inh: -4%; SARS PLpro yeast: 1%; CHX counter: 12

Screens from PubChem BioAssay.
